This assay can be described thus: In vitro enzyme assay to detect hydrolysis of chlorophenol red-beta-D-[…] directly proportional to the number of Toxoplasma stably expressing beta-galactosidase. In kind it is functional, organism-based, Toxoplasma gondii. Details: scale not given: in the data most compounds retested in dose-response had high values.

The campaign covered roughly 85,000 compounds. About 440 (0.52%) showed an effect of 50% or more. For the sample, strong results were picked, then their nearest neighbours and some compounds at random.

For `OCC1CCN(Cc2ccccc2)CC1`, the “Percent Effect” value (50 µM) is listed as -5.201%.

Take `NCc1ccc(C(=O)N2CCN(C3CC3)C(=O)C2)cc1`: the “Percent Effect” value (50 µM) is on record as 8.158%.

As for `CNC(=O)CS(=O)(=O)Cc1cc(=O)n(C)c(=O)n1C`, the “Percent Effect” value (50 µM) is on record as 9.101%.

As for `Cc1cc(F)ccc1NC(=O)NCC1(O)CCNC1` (stereo not given), the “Percent Effect” value (50 µM) turned out to be -14.34%.

As to `CC(C)CCC(=O)N1CCNCC1`, the “Percent Effect” value (50 µM) was -1.153%.

Take `CN(CC(C)(CO)CO)C(=O)Nc1cc(F)cc(F)c1`: the “Percent Effect” value (10 µM) was determined as 14.95%.

On to `Cc1ccc(F)c(S(=O)(=O)NC[C@@H]2CCNC[C@H]2O)c1`, for which the “Percent Effect” value (50 µM) came to 0.2013%.

As for `Cc1nc(CC(=O)NCc2csc(N3CCCC3)n2)cs1`, under “10 µM”, the “Percent Effect” value is -6.671%.

In the case of `Cn1ncc2c(N3CCS(=O)(=O)CC3)nc(-c3cccnc3)nc21`, under “10 µM”, the “Percent Effect” value is on record as 6.498%.

For `CCNc1cccc(OC)c1`, the “Percent Effect” value (50 µM) is -5.589%.

`Cc1cc(C)n(-c2nc(NCCCO)c3c4c(sc3n2)CCCC4)n1`: the “Percent Effect” value (10 µM) is on record as 81.16%.

In the case of `O=C1COc2ccc(NC(=O)c3ccccc3)cc2N1`, the “Percent Effect” value (50 µM) is reported as 3.882%.

For the compound `NC(=O)C1(O)CCN(Cc2nc(C3CCCC3)no2)C1` (stereo not given), the “Percent Effect” value (50 µM) is listed as -5.906%.

For the compound `O=C(NCCO)c1nnsc1-c1ccc(Cl)cc1`, for the setting “50 µM”, the “Percent Effect” value worked out at -1.39%.

For `CCOc1ccccc1CNCC1CCN(CC(C)O)CC1` (stereo not given), the “Percent Effect” value (10 µM) is -9.723%.

`Cc1cc(C2CCCN(CC(=O)Nc3nc4c(s3)CCC4)C2)n[nH]1` (stereo not given): the “Percent Effect” value (10 µM) is on record as 56.52%.

For the compound `CCn1c(NCc2cccnc2)nc2c(C)nn(C)c2c1=O`, the “Percent Effect” value (10 µM) is recorded as 57.44%.

Turning to `Cc1nn(C)cc1-c1cc(C(F)(F)F)nc(NC2CCCCC2)n1`, under “10 µM”, the “Percent Effect” value is 1.393%.

For `COC(=O)c1cnc2c(c(C)nn2C)c1OC`, the “Percent Effect” value (10 µM) is on record as 68.54%.

`C1CC(COCCc2noc(C3CNC3)n2)CCO1`: for the setting “50 µM”, the “Percent Effect” value was 31.48%.

For `Cc1ocnc1CNC(=O)c1ccc(Br)cn1`, the “Percent Effect” value (50 µM) is on record as 1.589%.

For `Cc1cc(C)nc(NC(=O)C(C)C)n1`, where the note is “50 µM”, the “Percent Effect” value is 3.231%.

Take `OCc1ccccc1CC1CCNCC1`: under “50 µM”, the “Percent Effect” value is on record as 2.025%.

For `Cc1noc(CCCNC(=O)c2ccon2)n1`, the “Percent Effect” value (50 µM) is recorded as 62.73%.

Turning to `Cc1cccc(OCCCN2CCC(N(C)Cc3noc(C)n3)C2)c1` (stereo not given), the “Percent Effect” value (10 µM) came out at 19.53%.

For the compound `CC(C)NC(=O)c1ccc(N2CCCCC2=O)cc1`, the “Percent Effect” value (50 µM) is 19.08%.

For the compound `CCn1cc(C(=O)NCCCC(N)=O)c2ccccc21`, for the setting “50 µM”, the “Percent Effect” value is given as -17.15%.

Take `Cc1cccc(C(=O)Nc2cccc(O)c2)n1`: the “Percent Effect” value (50 µM) worked out at 0.8696%.

As to `NC(=O)C1CCN(c2ncnc3ccsc23)CC1`, the “Percent Effect” value (50 µM) is 0.8525%.

Regarding `Cc1nn(C)c2c(=O)n(C)c(NCC3CCCO3)nc12` (stereo not given), for the setting “10 µM”, the “Percent Effect” value is on record as 10.39%.

As to `O=C(NCCN1CCOCC1)c1cc(-c2ccccc2Cl)[nH]n1`, where the note is “10 µM”, the “Percent Effect” value came out at -1.617%.

`CCCNCc1ccc(OCc2ccc3c(c2)OCCO3)cc1.Cl`: the “Percent Effect” value (10 µM) is 26.87%.

With `Cc1nc2cc(C3CCN(Cc4ccccc4F)C3)nn2c(O)c1C` (stereo not given), the “Percent Effect” value (10 µM) is recorded as 15.76%.

Regarding `CCC(OC)c1n[nH]c(=O)n1Cc1cccc(OC)c1` (stereo not given), the “Percent Effect” value (50 µM) worked out at -6.855%.

For `NCc1cc(Br)c2c(c1)OCO2`, the “Percent Effect” value (50 µM) is on record as 33.59%.

Consider `CCc1cccc(C)c1NC(=O)CN1CCNC(=O)C1`, for which, under “50 µM”, the “Percent Effect” value came to -0.5853%.

For the compound `Cc1cc(Br)cc(C(=O)NC2(C(N)=O)CC2)c1`, the “Percent Effect” value (50 µM) is listed as 10.26%.

On to `COCCn1cncc1CN1CCCC(C)(c2ccccc2)C1` (stereo not given), for which the “Percent Effect” value (10 µM) is reported as 0.6483%.

For `COc1c(CNC2CCOc3ccccc32)c(C(C)C)nn1C` (stereo not given), the “Percent Effect” value (10 µM) was determined as 0.6462%.

As to `NC1CCN(CC2CC2)CC1`, the “Percent Effect” value (50 µM) is listed as 2.288%.

For the compound `Cc1ccc(CN(CCCn2ccnc2)Cc2ccccc2O)s1.O=C(O)CC(O)(CC(=O)O)C(=O)O`, the “Percent Effect” value (10 µM) is -8.716%.

Take `NC(=O)c1cccc(CN2CCc3c(ncn3C3CC3)C2)c1`: where the note is “10 µM”, the “Percent Effect” value was determined as 83.44%.

As for `Cc1ccc(CN(CCCn2ccnc2)Cc2cnn(C)c2)s1.O=C(O)CC(O)(CC(=O)O)C(=O)O`, where the note is “10 µM”, the “Percent Effect” value was -58.36%.

For `CN(C)CCC1CN(C(=O)CCc2cccs2)CCO1` (stereo not given), the “Percent Effect” value (50 µM) is -11.11%.

`NC1CCN(c2ccccc2F)CC1`: where the note is “50 µM”, the “Percent Effect” value is listed as -9.36%.

`Cn1cccc1C(=O)N1C[C@@H](OCc2cccnc2)[C@H]2OCCC[C@H]21`: the “Percent Effect” value (10 µM) is reported as 1.724%.

As for `Cc1ncc(CN2CCOC(c3ccc(-c4cnn(C)c4)cn3)C2)s1` (stereo not given), the “Percent Effect” value (10 µM) was -14.87%.

Consider `CC(C)n1cc(S(=O)(=O)N2CCCCCC2)cn1`, for which the “Percent Effect” value (10 µM) is given as 51.25%.

As to `CCc1nc(NCC(=O)N2CCOCC2)c2c(n1)c(C)nn2CC`, the “Percent Effect” value (10 µM) is recorded as -2.271%.

For the compound `CS(=O)(=O)c1cc(Cl)cc(CN)c1`, the “Percent Effect” value (50 µM) worked out at -21.93%.

As to `Cc1nn(C)c2c(=O)n(Cc3ccc(F)cc3)nnc12`, the “Percent Effect” value (10 µM) turned out to be 62.42%.

In the case of `CC1CCN(CC(N)=O)CC1`, the “Percent Effect” value (50 µM) is -12.83%.

For `N#Cc1ccc(C(=O)N2CCCO2)nc1`, where the note is “50 µM”, the “Percent Effect” value was -1.519%.

Regarding `Cc1cs/c(=N/C(=O)c2csc(NCC(C)C)n2)[nH]1`, the “Percent Effect” value (10 µM) worked out at 19.16%.

`CCN1CC2(CC1=O)CN(Cc1ccoc1)CCN(C(=O)C(C)C)C2` (stereo not given): the “Percent Effect” value (10 µM) is 73.92%.

`Nc1nnc(SCc2ccc(Cl)s2)[nH]1`: the “Percent Effect” value (50 µM) stood at 56.64%.

Turning to `Cc1ccc([C@]2(O)CC[C@H]3CN(Cc4cccc(Cl)c4Cl)C[C@H]32)nc1.O=C(O)CC(O)(CC(=O)O)C(=O)O`, the “Percent Effect” value (10 µM) turned out to be 51.44%.

For the compound `Cc1cc(N2CCOC(CN(C)CC(N)=O)C2)ccn1` (stereo not given), the “Percent Effect” value (50 µM) is listed as 2.869%.

As to `O=C(NCC1CCOC1)c1ccoc1C(F)(F)F` (stereo not given), under “50 µM”, the “Percent Effect” value amounted to -4.875%.

Consider `Cn1nc2c(cc1=O)CN(c1nc3ccccc3s1)CC2`, for which the “Percent Effect” value (10 µM) is listed as -0.5196%.
